These results are taken from the supplement of paper PMC10105736.

Test in all cases: MAPPIT interaction score (arbitrary units); higher = stronger binary interaction signal, active = hit call of the paper
One test has as its target orb. The following applies: MAPPIT configuration: N-N; pair source set: DPIM.
Another test addresses ox. As to conditions: MAPPIT configuration: N-N; pair source set: Curagen_low_conf.
A further test deals with pip. As to conditions: MAPPIT configuration: N-N; pair source set: Lit-BS-16.
Another test has as its target poly. The following applies: MAPPIT configuration: N-C; pair source set: screen_3.
For another test, the target named is otp. As to conditions: MAPPIT configuration: N-N; pair source set: screen_2.
In the next test the target is opa. The following applies: MAPPIT configuration: N-N; pair source set: Finley_Y2H.
The target in a further test is prd. As to conditions: MAPPIT configuration: N-N; pair source set: Finley_Y2H.
A further test concerns the target ras. The following applies: MAPPIT configuration: N-N; pair source set: Finley_Y2H.
For a further test, the target named is ord. The following applies: MAPPIT configuration: N-N; pair source set: Lit-BM-16.
The target of another test is rst. The following applies: pair source set: Lit-BM-16.
In a further test the target is salr. The following applies: MAPPIT configuration: N-N; pair source set: Finley_Y2H.
In another test the target is sac. As to conditions: MAPPIT configuration: N-N; pair source set: RRS.
The next test deals with rux. The following applies: MAPPIT configuration: N-N; pair source set: Finley_Y2H.
A further test deals with nw. The following applies: MAPPIT configuration: N-N; pair source set: RRS.

Values without a mark were called inactive.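 Rule for the calls: active = MAPPIT score above the 99th percentile of random reference set scores in the same batch; inactive = at or below it.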
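Note: HEK293T cells with Epo stimulation, STAT-responsive firefly luciferase reporter, fold induction versus unstimulated cells divided by the larger fold induction of two negative controls lacking either bait or prey.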

B1: ND-ACP (protein)
chain: MSFTQIARSCSRLAATLAPRRVASGILIQSQASRMMHRIAVPSMTSQLSQECRGRWQTQLVRKYSAKPPLSLKLINERVLLVLKLYDKIDPSKLNVESHFINDLGLDSLDHVEVIMAMEDEFGFEIPDSDAEKLLKPADIIKYVADKEDVYE
As to B1, the MAPPIT interaction score with orb is 0.0809.

B2: eEF1beta (protein)
chain: MAFGDVTTPQGLKELNAFLADNSYISGYTPSKADLSVFDALGKAPSADNVNVARWYRHIASFEAAERAAWSGTPLPQLAGGKPTVAAAAKPAADDDDDVDLFGSDDEEDEEAERIKQERVAAYAAKKSKKPALIAKSSVLLDVKPWDDETDMKEMENNVRTIEMDGLLWGASKLVPVGYGINKLQIMCVIEDDKVSIDLLQEKIEEFEDFVQSVDIAAFNKI
In the case of B2, the MAPPIT interaction score with ox was 0.286.

B3: Snp (protein)
chain: MALIKLARQLGLIDTIYVDGARPDPNNDPEESFNEDEVTEANSVPAKSKKSRKSKRLAMQPYSYVIAVDFEATCWEKQAPPEWREAEIIEFPAVLVNLKTGKIEAEFHQYILPFESPRLSAYCTELTGIQQKTVDSGMPLRTAIVMFNEWLRNEMRARNLTLPKMNKSNILGNCAFVTWTDWDFGICLAKECSRKGIRKPAYFNQWIDVRAIYRSWYKYRPCNFTDALSHVGLAFEGKAHSGIDDAKNLGALMCKMVRDGALFSITKDLTPYQQLNPRFVL
On to B3, for which the MAPPIT interaction score with pip is -0.236.

B4: GstE14 (protein)
chain: MSQPKPILYYDERSPPVRSCLMLIKLLDIDVELRFVNLFKGEQFQKDFLALNPQHSVPTLVHGDLVLTDSHAILIHLAEKFDEGGSLWPQEHAERMKVLNLLLFECSFLFRRDSDFMSATVRQGFANVDVAHHERKLTEAYIIMERYLENSDFMAGPQLTLADLSIVTTLSTVNLMFPLSQFPRLRRWFTAMQQLDAYEANCSGLEKLRQTMESVGSFQFPSSSAVVTEKVE
With B4, the MAPPIT interaction score with poly was -0.119.

B5: H15 (protein)
chain: MLLSNQPANTKPQQTPSPSQTQNFKSKLQQQIVSAAAAAAANIANGSSHHHHHQNHHHHHPLNNHHNHNHNQHNISFATDFSIAAIMARGGNAPSSREPSERSLSPASVERYSGQDADDDVDVDVVDCSDSEMPSATAAAAAAATTAAAAAAALQAQQQARQALRVAQQQQQQQQQQRQQTHHHATTGKQQRQHHNHHSSNTNNSSNSGNSNTNSKSSSQRGRSAAAVGAAATPSPPPPPPSQSPEELERLSPEESPAQQPTPKIVGSCNCDDLTPVQCHLETKELWDKFHELGTEMIITKSGRRMFPTVRVSFSGPLRQIQPADRYAVLLDVVPLDSRRYRYAYHRSSWLVAGKADPPPPSRIYAHPDCPLSPEALRKQVVSFEKVKLTNNEMDKSGQVVLNSMHRYQPRIHLVRLSHGQSIPGSPKELQDMDHKTFVFPETVFTAVTAYQNQLITKLKIDSNPFAKGFRDSSRLSDFDRDPMDAFFFDQHMRTAPLRFFPDPLMSQLTPQEADAASMALLEKARQHLQMFGRSPYTEMLLPHLYQRSAAPPPPPPAPHLSAFQLGMWQQQWPQLTAGFLASANQQAALALAAAGANRTPPPSMAVAPPAPATPTSSCGSASPDLRARPQLNHYPQRFSPYQVPQHQASPPASNRAESP
For B5, the MAPPIT interaction score with otp was 0.104.

B6: croc (protein)
chain: MHTLFSDQNSFTRHYAQTAAGYGSASAVAAASSASAAAAAHYAYDQYSRYPYSASAYGLGAPHQNKEIVKPPYSYIALIAMAIQNAADKKVTLNGIYQYIMERFPYYRDNKQGWQNSIRHNLSLNECFVKVARDDKKPGKGSYWTLDPDSYNMFDNGSFLRRRRRFKKKDVMREKEEAIKRQAMMNEKLAEMKPLKLMTNGILEAKHMAAHAAHFKKEPLMDLGCLSGKEVSHAAMLNSCHDSLAQMNHLAGGGVEHPGFTVDSLMNVYNPRIHHSAYPYHLNEDNLATVASSQMHHVHHAAAAHHAQQLQRHVAHVAHPLTPGGQGAGGQSSGHSPTTISTPHGPAHGGWYTPETPPSEPVPHNGQQGTPTHPGHNNNNSSSVLNHNGVGNGGGGGGGGGGGSSSVLTSSPTSALGFRDMIFEQNQSCQLDTGSPTGSLQSASPPASASVAAASAAAAAAVISSHHHHHHHHAALSGNLGQLGQLSNLSHYRPHVGHYQEYGIKYGV
Take B6: the MAPPIT interaction score with opa was -0.778; in the test with prd, -0.752.

B7: peg (protein)
chain: MKLSAVLLAIALLALSLVQCLGLPDPSTKCVMECDTQEYRSICAADDKGSTKTYRNLCVMKTENCLQNANFQKISDKECP
On to B7, for which, in the test with ras, the MAPPIT interaction score is -1.69.

B8: Sce (protein)
chain: MTSLDPAPNKTWELSLYELQRKPQEVITDSTEIAVSPRSLHSELMCPICLDMLKKTMTTKECLHRFCSDCIVTALRSGNKECPTCRKKLVSKRSLRADPNFDLLISKIYPSREEYEAIQEKVMAKFNQTQSQQALVNSINEGIKLQSQNRPQRFRTKGGGGGGGGGGNGNGAANVAAPPAPGAPTAVGRNASNQMHVHDTASNDSNSNTNSIDRENRDPGHSGTSAASAITSASNAAPSSSANSGASTSATRMQVDDASNPPSVRSTPSPVPSNSSSSKPKRAMSVLTSERSEESESDSQMDCRTEGDSNIDTEGEGNGELGINDEIELVFKPHPTEMSADNQLIRALKENCVRYIKTTANATVDHLSKYLAMRLTLDLGADLPEACRVLNFCIYVAPQPQQLVILNGNQTLHQVNDKFWKVNKPMEMYYSWKKT
Turning to B8, in the test with ord, the MAPPIT interaction score was 1.68.

B9: rst (protein)
chain: MLHTMQLLLLATIVGMVRSSPYTSYQNQRFAMEPQDQTAVVGARVTLPCRVINKQGTLQWTKDDFGLGTSRDLSGFERYAMVGSDEEGDYSLDIYPVMLDDDARYQCQVSPGPEGQPAIRSTFAGLTVLVPPEAPKITQGDVIYATEDRKVEIECVSVGGKPAAEITWIDGLGNVLTDNIEYTVIPLPDQRRFTAKSVLRLTPKKEHHNTNFSCQAQNTADRTYRSAKIRVEVKYAPKVKVNVMGSLPGGAGGSVGGAGGGSVHMSTGSRIVEHSQVRLECRADANPSDVRYRWFINDEPIIGGQKTEMVIRNVTRKFHDAIVKCEVQNSVGKSEDSETLDISYAPSFRQRPQSMEADVGSVVSLTCEVDSNPQPEIVWIQHPSDRVVGTSTNLTFSVSNETAGRYYCKANVPGYAEISADAYVYLKGSPAIGSQRTQYGLVGDTARIECFASSVPRARHVSWTFNGQEISSESGHDYSILVDAVPGGVKSTLIIRDSQAYHYGKYNCTVVNDYGNDVAEIQLQAKKSVSLLMTIVGGISVVAFLLVLTILVVVYIKCKKRTKLPPADVISEHQITKNGGVSCKLEPGDRTSNYSDLKVDISGGYVPYGDYSTHYSPPPQYLTTCSTKSNGSSTIMQNNHQNQLQLQQQQQQSHHQHHTQTTTLPMTFLTNSSGGSLTGSIIGSREIRQDNGLPSLQSTTASVVSSSPNGSCSNQSTTAATTTTTHVVVPSSMALSVDPRYSAIYGNPYLRSSNSSLLPPPTAV
Take B9: the MAPPIT interaction score is 1.64 with rst (MAPPIT configuration: N-C) and 0.661 with rst (MAPPIT configuration: N-N).

B10: Pof (protein)
chain: MDSKRAALESGDGPDAKRLDTTDDQDKEASGGDGSQVMLAKHVAPYTGHGCTPPMESYLFEPTPAGSQLLPWKTSVDLDNDAELEKPTSDKKPDTAKLSRRELAKMRREHTLRALALERELTNKPGQTPASEVLLVRFPDPEITAPMLAGLSKDIRDVVLPISVAPRYCLVHLKAGADVEATICDINRVRFGTGHLRAELKPFSDEEQAEFIDPCSLYVGNIPFNMTTSAIKAYFANAMRVDIGVLKREKRARYAFVRYASPDQTMEAFKELVDSPLNSRTLTVRYRRLRKRAGMPMVQCATSFQALQSPNGDDDNTDCKVISPPPLESIIISDSDNCSDSSGNGKEDGKRKKKINEQEREIEKLKRQMAEYGAIIKSLQFRQNSLEDTFIPDLTPKVEPSVNPTGCLLGSNAVHLMRDIKKECDYLGIPDPVPATKPTTQAQDDSQKKAKRSCFGRLFTGPFRRGTSAMKTADEYEKDDRLEELYAQLERDPDP
In the case of B10, in the test with salr, the MAPPIT interaction score is 0.283.

B11: insv (protein)
chain: MENQYQRIVSATAREDSQARRSKPLFLNAWSQTSSVDFEVLRSISAPDPQVEVENRALRDKVRYLEAKLQQHKDLLSQIHATSARMQQASSLLAESRPPTPPAVQSHHILTPPSSEICAPAQNPQILDYKIISAPDDADAIEIRLAAESLNSLSTSADSDRLEICLGDENHQQSNHHNSQQQYRISNGIKRDGSSESADTPLQFIKRRKLQEIQLQEEIPRQNIKLPAKPQVKARNGSFTDLNKGQQQNMDNVMVSIGPNNTCVPASVFENINWSVCSLATRKLLVTIFDRETLATHSMTGKPSPAFKDQDKPLKRMLDPGKIQDIIFAVTHKCNASEKEVRNAITTKCADENKMMKIQNVKRRSSGIKHEKENII
B11: the MAPPIT interaction score in the test with sac is -0.275.

B12: hfp (protein)
chain: MGSNDRASRSPRSDDQREISDMPATKRTRSDSGKSTDSKIPYLSQPLYDLKQTGDVKFGPGTRSALLGLLGGALPKLSSEQHDLVSKAKKYAMEQSIKMVLMKQTLAHQQQQLATQRTQVQRQQALALMCRVYVGSISFELKEDTIRVAFTPFGPIKSINMSWDPITQKHKGFAFVEYEIPEGAQLALEQMNGALMGGRNIKVGRPSNMPQAQQVIDEVQEEAKSFNRIYVASIHPDLSEEDIKSVFEAFGPILYCKLAQGTSLHTHKGYGFIEYANKQAMDEAIASMNLFDLGGQLLRVGRSITPPNALACPTTNSTMPTAAAVAAAAATAKIQALDAVASNAVLGLSQNTPVMAAGAVVTKVGAMPVVSAATSAAALHPALAQAAPALLPPGIFQAPTPVAPSLLGVPAGLQPLQAVVPTLPPPALLATPTLPMTVGGVGVGLVPTVATLAGAEASKGAAAAAALSAAANNAAVTAANLSENIKKAHEKQQEELQKKLMDEGDVQTLQQQENMSIKGQSARQLVMQRLMRPVDSRVIILRNMVGPEDVDETLQEEIQEECSKFGTVSRVIIFNEKQTENEDDDEAEIIVKIFVEFSAGAEAMRGKEALDGRFFGGRRVVAELYDQGIFDQGDLSG
In the case of B12, in the test with rux, the MAPPIT interaction score was 0.808.

B13: CG1161 (protein)
chain: MAHKRLFVYAVLLVICYLVGVTWAETAAQTFPAIGTNSNNNSNAQPAPVPAPAAPAAAAPLAKQVSAPTAAPPAKVIGQPVLAAPGKNSSNSSSTTECVCAGALLPRLDANGKELPICAECKCSHVARNTTLIKVVVIIVIWIISILVIYMLFLMCLDPLLNKRVKANYQEHTNEDDEPTPPLPAVNNQELSARANVLNRVGHQQDKWKRQVREQRRHIYDRHTMLN
Consider B13, for which the MAPPIT interaction score with nw was 0.0762.
